Screening results deposited in PubChem by Buhrlage Lab, Dana-Farber Cancer Institute and Novartis Institutes for BioMedical Research (Cambridge, Mass).
A selection: hits, their analogues and other compounds. The true share with any hit is near 11%.
USP30 inh: blocks human USP30 ubiquitin-rhodamine cleavage. purified USP30, Ub-rhodamine cleavage fluorescence. inhibition, % at 25 µM. actives 5.3% (n = 47,000)
Target sequence (Q70CQ3 whole entry, looked up): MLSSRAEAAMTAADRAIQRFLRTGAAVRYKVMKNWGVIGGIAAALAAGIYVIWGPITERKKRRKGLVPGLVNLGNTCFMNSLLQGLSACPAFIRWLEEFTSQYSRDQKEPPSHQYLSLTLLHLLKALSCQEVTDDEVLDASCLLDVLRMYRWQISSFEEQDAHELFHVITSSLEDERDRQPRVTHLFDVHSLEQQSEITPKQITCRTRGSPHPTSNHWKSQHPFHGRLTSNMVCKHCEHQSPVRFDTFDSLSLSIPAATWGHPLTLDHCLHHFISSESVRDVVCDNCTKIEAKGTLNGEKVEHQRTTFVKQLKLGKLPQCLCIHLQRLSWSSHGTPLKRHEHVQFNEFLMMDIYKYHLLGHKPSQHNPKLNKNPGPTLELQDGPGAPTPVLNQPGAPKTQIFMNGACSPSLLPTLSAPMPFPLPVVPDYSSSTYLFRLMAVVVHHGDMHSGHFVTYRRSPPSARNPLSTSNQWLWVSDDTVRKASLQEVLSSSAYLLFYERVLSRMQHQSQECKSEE
USP17 block: human USP17-like deubiquitinase inhibition; A8MUK1; purified USP17, Ub-rhodamine cleavage fluorescence, 3 h; inhibition, % at 50 µM; actives 6.5% (n = 47,000)
OTUD3 inh: inhibitors of human OTUD3 deubiquitinase; Q5T2D3; purified OTUD3, Ub-rhodamine fluorescence, 2 h; inhibition, % at 25 µM; actives 0.7% (n = 47,000)
USP28 block: human USP28 deubiquitinase inhibition; Q96RU2; purified USP28, Ub-rhodamine cleavage fluorescence, 30 min; inhibition, % at 25 µM; actives 3% (n = 47,000)
* hit, by the source's call; i = inactive; . = no result given. Rule as the data show it: active = inhibition above about 30%; inactive = the rest.

SMILES | USP30 inh | USP17 block | OTUD3 inh | USP28 block
Cc1ccc(Cl)cc1NC(=O)CSc1ncnc2c1oc1ccccc12 | 5 | 31* | 1 | 5
O=C(NCc1ccc2c(c1)OCO2)c1nn(C23CC4CC(CC(C4)C2)C3)cc1[N+](=O)[O-] | 62* | 6 | 33* | 25
COc1ccc(CCNC(=O)Cn2c(=O)n(CCCC(=O)NC3CCCC3)c(=O)c3cc(Cl)ccc32)cc1OC | 37* | 18 | 9 | 5
O=c1ccc(-c2nc(-c3cnccn3)no2)cn1Cc1noc(-c2ccccc2)n1 | -98 | -20 | -10 | -15
COCCCNC(=O)c1ccc(Cn2c(=O)c3ccccc3n(CC(=O)NC3CCCCC3)c2=O)cc1 | 46* | 62* | 21 | 20
CCOc1ccc(CNC(=O)CCC(=O)Nc2ccc3nc(N4CCCCC4)cc(C)c3c2)cc1 | 3 | 16 | -12 | -3
CCS(=O)(=O)NCCc1csc(-c2ccc(OC)c(OC)c2)n1 | -9 | -5 | -7 | 0
O=C1COc2ccc(C(=O)c3ccccc3C(=O)NC3CC3)cc2N1 | . | 4 | 3 | .
CS(=O)(=O)N1CCN(C(=O)Cc2ccccc2)CC2(CNC(=O)C2)C1 (stereo not drawn) | 24 | 10 | 10 | 15
COc1cccc(C(=O)Nc2cccc(-c3nc4cnccc4o3)c2)c1 | . | 55* | -2 | .
COc1ccc(C2CC(=O)N(Cc3ccccc3F)c3ccccc3S2(=O)=O)cc1OC (stereo not drawn) | -59 | 36* | -2 | 0
Cc1sc(NCc2ccccc2)nc1-c1ccccc1 | 1 | -7 | -3 | 40*
COc1ccccc1-c1ccc(SCC(=O)Nc2ccc3c(c2)OCCO3)nn1 | 40* | 27 | 12 | 80*
O=c1[nH]c2ccccc2cc1CN(Cc1ccco1)S(=O)(=O)c1ccc(F)cc1 | 51* | 36* | 4 | 34*
N#Cc1cccc(NC(=O)c2ccc3c(=O)n4c(nc3c2)CCCCC4)c1 | 29 | 36* | 6 | 23
Cc1cc(-c2cnc(NCc3cccc(F)c3)nc2-c2ccco2)on1 | 9 | 41* | 10 | 26
Cc1cc(C(=O)NC2CCC(C)CC2)no1 (stereo not drawn) | 9 | -11 | 0 | -3
Cc1ccc(Cn2c(C(=O)O)c(CNCCC3=CCCCC3)c3ccccc32)cc1 | 16 | 24 | 4 | 39*
CCN(C(=O)COC(=O)c1cccnc1Nc1cccc(C(F)(F)F)c1)c1ccccc1 | -6 | -2 | -6 | -11
Cc1ccccc1NC(=O)C1(N(Cc2ccco2)C(=O)Cc2cc3ccccc3[nH]2)CCCCC1 | -1 | 2 | 4 | 14
CC1CCc2cc(F)ccc2N1S(=O)(=O)c1cc(Br)cnc1N (stereo not drawn) | 18 | 17 | 11 | 34*
O=C(COc1ccccc1[N+](=O)[O-])Nc1cccc(-c2nc3ccccc3[nH]2)c1 | 15 | -51 | -10 | -1
COc1ccc(C(=O)Nc2cc(F)c3nc(N4CCOCC4)ccc3c2)c(OC)c1 | -127 | 73* | -13 | 0
O=C(O)c1ccc(C2Cc3c([nH]c(=O)[nH]c3=O)O2)cc1 (stereo not drawn) | 75* | 24 | 9 | 78*
CCOC(=O)C1CCN(Cc2nc3ccc([N+](=O)[O-])cc3c(=O)n2-c2cc(OC)cc(OC)c2)CC1 | -10 | 18 | 4 | 0
SMILES | USP30 inh | USP17 block | OTUD3 inh | USP28 block
CSCCC(NS(=O)(=O)c1ccc2c(c1)OCCO2)C(=O)NC1CCCCC1 (stereo not drawn) | -16 | . | 0 | -6
Cn1c(=O)c(C(=O)Nc2ccc(F)cc2)cc2cccnc21 | -8 | 4 | -1 | -7
Cc1c(C)n(-c2ccccc2)c2ncn(CC(=O)N(C)Cc3ccccc3)c(=O)c12 | -2 | 53* | 4 | -3
COc1ccc(OCC(=O)Nc2cc(C)c(O)c(-c3nc4ccccc4o3)c2)cc1 | 15 | -3 | 2 | 3
O=C1COc2ccc(C(=O)COC(=O)c3ccccc3O)cc2N1 | -34 | 36* | -3 | -10
N#Cc1ccccc1-c1ccccc1C(=O)Nc1cccc(S(=O)(=O)N2CCCC2)c1 | 13 | 3 | -4 | 7
Cc1ccc(Sc2c(C(F)(F)F)[nH]n(-c3ccccc3)c2=O)cc1 | 28 | 33* | 2 | 7
